PubChem BioAssay (NCI)
This is part of a sample that, as a whole, favours compounds with a hit. Of some 79,000 tested, about 15% had one in any assay. Rule as the data show it: active = growth inhibition above about 70%; inactive = the rest.

How the values were obtained:
[1] = NCI Yeast Anticancer Drug Screen. Data for the rad50 strain (AID 155);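 also: 0% = growth of vehicle-only cultures of the same strain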; settings: S. cerevisiae rad50 strain growth inhibition; at 50.0 µM; stronger effect = higher value
In short: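 Growth of the mutant yeast was measured after compound exposure and referenced to vehicle-treated cultures.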

[2] = NCI Yeast Anticancer Drug Screen. Data for the mec2-1 strain (AID 157); settings: S. cerevisiae mec2-1 strain, at 50.0 µM, stronger effect = higher value
In short: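 Each compound was tested on mec2-1 yeast, a strain altered in DNA damage repair or cell cycle control. Growth inhibition is reported relative to vehicle.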

[3] = NCI Yeast Anticancer Drug Screen. Data for the sgs1 mgt1 strain (AID 161);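 also: 0% = growth of cultures given vehicle only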; settings: S. cerevisiae sgs1 mgt1 strain, at 50.0 µM, stronger effect = higher value
In short: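 Mutant yeast exposed to compound; growth scored against vehicle-only wells.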

[4] = NCI Yeast Anticancer Drug Screen. Data for the cln2 rad14 strain (AID 165);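 also: 0% = growth equal to vehicle treated cultures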; settings: S. cerevisiae cln2 rad14 strain, at 50.0 µM, stronger effect = higher value
In short: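 Test compounds were added to cln2 rad14 yeast cultures; inhibition of growth was then determined by comparison with vehicle treatment.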

[5] = NCI Yeast Anticancer Drug Screen. Data for the bub3 strain (AID 167); settings: S. cerevisiae bub3 mutant strain, at 50.0 µM, stronger effect = higher value
In short: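 Whole-cell yeast assay. The mutant strain was incubated with compounds, and growth inhibition was determined by comparison with vehicle-treated cells.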

[6] = NCI Yeast Anticancer Drug Screen. Data for the mlh1 rad18 strain (AID 175); settings: S. cerevisiae mlh1 rad18 strain growth inhibition; at 50.0 µM; stronger effect = higher value
In short: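 Inhibition values reflect reduced growth of mutant yeast versus vehicle-treated controls following compound exposure; the mutations affect DNA damage repair.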

Measured: growth inhibition

CC1(c2cccc3c2C2(O)C=CC4(CCC32)OCCO4)OCCO1 (stereo unspecified)
inactive: [1] -59.4% | [2] -41.2% | [3] -55.8% | [4] -27.6% | [5] -61.1% | [6] -26%

CC(C)=Cc1cc(-c2cc(C=C(C)C)on2)no1
inactive: [1] 8.1% | [2] -7.05% | [3] 3.85% | [4] 1.15% | [5] -8% | [6] 4%

O=C(O)c1ccc(C(=O)Nc2cccc3ccccc23)c(C(=O)O)c1
inactive: [1] -6.9% | [2] 8.4% | [3] -11.9% | [4] 6.35% | [5] 3.55% | [6] -10.2%

Clc1ccc(/C=N/c2ccccn2)cc1
inactive: [1] -37.2% | [2] -51.4% | [3] -22.8% | [4] 19.9% | [5] -54.1% | [6] -31.1%

N#Cc1nc(Nc2ccc([N+](=O)[O-])cc2)sc1N
inactive: [1] 55.1% | [2] 33.8% | [3] 31.1% | [4] 36.2% | [5] 19.9% | [6] 22.4%

CCc1c(C#N)c(=O)[nH]c(=O)n1CCN1CCN(C(=O)NCCCCCCNC(=O)N2CCN(CCn3c(CC)c(C#N)c(=O)[nH]c3=O)CC2)CC1
inactive: [1] 4.6% | [2] 2.55% | [3] -14.4% | [4] -23.6% | [5] 2.7% | [6] -26.1%

CCOC(=O)C1=NN(c2ccccc2)C(=O)/C1=C\N1C(=S)NC(=O)/C1=C\c1cccc([N+](=O)[O-])c1
inactive: [1] 11.2% | [2] -11.6% | [3] 1.25% | [4] 31.3% | [5] -4.8% | [6] -4.8%

CCC(C)CCC(=O)C(C)C(=O)O (stereo unspecified)
inactive: [1] 5.7% | [2] 3.1% | [3] 3.45% | [4] -11.3% | [5] 4.45% | [6] 0.5%

CC(CC(C(=O)Nc1ccccc1)(c1ccccc1)c1ccccc1)N(C)C (stereo unspecified)
inactive: [1] -0.2% | [2] -18.2% | [3] 3.55% | [4] -2.15% | [5] -5.1% | [6] 6.2%

COC(=O)c1nc2c(N)nc(-c3ccccc3)nc2nc1N
inactive: [1] 8.9% | [2] -7.4% | [3] 23.1% | [4] 11.3% | [5] -16.6% | [6] -1.95%

CC1CCc2[nH]nc(CC3CC(=O)NC(=O)C3)c2C1 (stereo unspecified)
inactive: [1] 15.9% | [2] -2.2% | [3] 10.8% | [4] 27.2% | [5] -7.35% | [6] 3.7%

COc1ccc(-c2cc(-c3ccc(C)cc3)n(C3OC(COC(C)=O)C(OC(C)=O)C(OC(C)=O)C3OC(C)=O)c(=S)c2C#N)cc1 (stereo unspecified)
inactive: [1] -10.6% | [2] -11.2% | [3] -10.3% | [4] 16.9% | [5] -2% | [6] 4.4%

O=C1OC(c2cccc3ccc(Br)cc23)c2ccccc21 (stereo unspecified)
inactive: [1] 21.1% | [2] 0.5% | [3] 6.2% | [4] 19.5% | [5] 16.1% | [6] 3.45%

CC(=O)OCC1OC(OCC(OC(C)=O)C(OC(C)=O)C(OC(C)=O)c2cnn(-c3ccccc3)n2)C(OC(C)=O)C(OC(C)=O)C1OC(C)=O (stereo unspecified)
inactive: [1] 1.35% | [2] 0.2% | [3] 2.65% | [4] -15.2% | [5] 12.4% | [6] 6.5%

Cc1ccc(NC(=O)C(C)C)cc1
inactive: [1] -14% | [2] -16.6% | [3] -13.4% | [4] -24.2% | [5] -19.1% | [6] -21.2%

O=C(O)c1cc(C(=O)O)cc(N2C(=O)c3ccccc3C2=O)c1
inactive: [1] 1.45% | [2] -30.4% | [3] -22.4% | [4] 39.3% | [5] -6.1% | [6] 0.5%

CCCCCCCCCCCCCCCCCCOCCCCCCCCCCCC
inactive: [1] -34.8% | [2] -15.6% | [3] -20% | [4] -64% | [5] 5.05% | [6] -17.1%

Cc1cc(-c2cccc3ccccc23)c(C#N)c(=S)n1C1OC(CO)C(O)C(O)C1O (stereo unspecified)
inactive: [1] 14.1% | [2] 4.4% | [3] 47.4% | [4] 9.5% | [5] 15.8% | [6] 33.6%

Cc1nc(-c2cccnc2)sc1C(=O)/C=C/c1ccc(Cl)cc1Cl
inactive: [1] 12.8% | [2] -2.05% | [3] 3.85% | [4] 8.55% | [5] 3.7% | [6] 8.95%

CC(C)CC(CCl)Cc1nc2ccccc2[nH]1 (stereo unspecified)
inactive: [1] 13.1% | [2] 4.05% | [3] 39.8% | [4] 14.9% | [5] 33.6% | [6] 27.5%

CC(C)=NNC(=O)Nc1cccc(C)c1C
inactive: [1] 9.35% | [2] 15.2% | [3] -7.2% | [4] -47.3% | [5] -9.85% | [6] -6.7%

Cc1ccc(N=Nc2ccc(N)cc2C)c(S(N)(=O)=O)c1
inactive: [1] 40.3% | [2] 4.05% | [3] 51.3% | [4] 5.05% | [5] 61.8% | [6] 49%

CNCSc1ccccc1
inactive: [1] -6.6% | [2] -19.9% | [3] -1.75% | [4] -11.6% | [5] -30.1% | [6] -1.45%

CC(=O)OCC1OC(Sc2nc3ncnc(N)c3[nH]2)C(OC(C)=O)C(OC(C)=O)C1OC(C)=O (stereo unspecified)
inactive: [1] -0.55% | [2] -1.3% | [3] -18.9% | [4] -3.5% | [5] 4.5% | [6] -3.4%

CCC(/C=C\C(C)C1CCC2C3CC=C4CC(OS(=O)(=O)c5ccc(C)cc5)CCC4(C)C3CCC12C)C(C)C (stereo unspecified)
inactive: [1] -9.9% | [2] -3.95% | [3] -16.6% | [4] -5.6% | [5] 1.1% | [6] -32.1%

COCC(=O)C(C(C)=O)C(c1ccncc1)C(C(C)=O)C(=O)COC (stereo unspecified)
inactive: [1] -7.75% | [2] 14.9% | [3] 6.85% | [4] -10.2% | [5] -1.6% | [6] -20.4%

O=C(O)c1c(Cl)c(Cl)c(Cl)c(Cl)c1C(=O)Nc1cccc(C(F)(F)F)c1
inactive: [1] -9.55% | [2] 10.2% | [3] -8.8% | [4] -7.35% | [5] -1.7% | [6] -14.7%

O=C(c1ccccc1)c1c(-c2ccccc2)sc2nc3ccccc3nc12
inactive: [1] 3% | [2] 18.3% | [3] 3.2% | [4] 29.1% | [5] 2.65% | [6] 11.2%

CC(=O)OC1CCC2(C)OC(=O)CC2C1 (stereo unspecified)
inactive: [1] 2.2% | [2] 8.55% | [3] 6.9% | [4] -41.9% | [5] 9.6% | [6] 1.4%

COCOS(C)(=O)=O
inactive: [1] -4.05% | [2] -14.3% | [3] -2.85% | [4] 4.8% | [5] 9.4% | [6] -3.65%

CC1(C)c2ccccc2-c2nc3ccccc3nc2C1O (stereo unspecified)
inactive: [1] 4.65% | [2] 18.8% | [3] -8% | [4] -14% | [5] 1.95% | [6] -9.7%

CN(CC(=O)C(O)C(O)C(O)CO)c1ccccc1 (stereo unspecified)
inactive: [1] -10.4% | [2] -8.75% | [3] -7.6% | [4] -16.1% | [5] -2.6% | [6] -9.7%

C/C(CCC(=O)O)=N\NC(=O)COc1ccc(Cl)cc1Cl
inactive: [1] 31.4% | [2] -0.15% | [3] 18.6% | [4] 12.1% | [5] 14.8% | [6] 13.8%

O=C1Nc2ccccc2CS1
inactive: [1] 0.55% | [2] -4.9% | [3] -2.1% | [4] -5.85% | [5] 6.95% | [6] -1.05%

C=CCCC1CN2CCc3cc(OC)c(OC)cc3C2CC1=O (stereo unspecified)
inactive: [1] 15.3% | [2] 16.1% | [3] 10.6% | [4] -41.7% | [5] 28.4% | [6] 20.1%

O=C(NNC(=O)c1cccc2ccccc12)c1cccc(Cl)c1
inactive: [1] 3.5% | [2] -41.5% | [3] -6.9% | [4] 4.05% | [5] -4.05% | [6] -13.9%

Cc1c2ccccc2cc2c1ccc1c(Br)cccc12
inactive: [1] 10.1% | [2] -3.45% | [3] 21.3% | [4] 25.8% | [5] 12.1% | [6] 5.8%

CCC1(CCC#N)CCC(N)=CC1=O (stereo unspecified)
inactive: [1] 21.9% | [2] 17.3% | [3] 7.9% | [4] -50% | [5] -6.2% | [6] -0.75%

COC(=O)C1CCCC2(C1)OCCO2 (stereo unspecified)
inactive: [1] 15.2% | [2] 5% | [3] -23.1% | [4] -10.2% | [5] -32.7% | [6] -2.75%

O=[N+]([O-])c1ccccc1C=Nc1ccc2nc(SCc3ccccc3)sc2c1
inactive: [1] 8.15% | [2] 3.65% | [3] 3.95% | [4] 0.7% | [5] -4% | [6] -16.8%

CC1(C)OC2OC(C(O)COC(=O)c3ccccc3)C(Cl)C2O1 (stereo unspecified)
inactive: [1] 26.6% | [2] 8.35% | [3] -1.6% | [4] -5.5% | [5] 14.2% | [6] 39.3%
